Compound activity as filed in PubChem.
Compounds with a hit are over-represented: about 5.8% of the library has one in this group of screens.
KB-V1 MDR tox: kills drug-selected multidrug resistant KB-V1 cells. Potency, µM (series often up to 46.1 µM), usual class: cytotoxic. AID 1347076. 400,000 compounds, 3.4% hits. KB-V1 MDR cells viability, CellTiter-Glo, 72 h; also: % is scaled to controls: 0 for no effect and ±100 for the full control effect; nearly all actives have a fitted effect of over 60% in size
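KB-V1 cells (P-gp-expressing MDR subline of KB-3-1) in phenol-red-free DMEM with 10% FBS were exposed to library compounds over a concentration series for 72 h at 37 degrees C. Viability read by CellTiter-Glo luminescence; concentration-effect curves fitted after normalization.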
12-LOX inh: blocks human arachidonate 12S-lipoxygenase. AID 1671190. Potency, µM (titrated, usually from 108 µM), without a hit: at the highest dose activity change, negative = inhibition, usual class: inhibitors. purified 12hLO, xylenol orange hydroperoxide absorbance. 580,000 compounds, 1.1% hits; also: % is scaled to controls: 0 for no effect and ±100 for the full control effect
Target sequence (P18054 whole entry, looked up): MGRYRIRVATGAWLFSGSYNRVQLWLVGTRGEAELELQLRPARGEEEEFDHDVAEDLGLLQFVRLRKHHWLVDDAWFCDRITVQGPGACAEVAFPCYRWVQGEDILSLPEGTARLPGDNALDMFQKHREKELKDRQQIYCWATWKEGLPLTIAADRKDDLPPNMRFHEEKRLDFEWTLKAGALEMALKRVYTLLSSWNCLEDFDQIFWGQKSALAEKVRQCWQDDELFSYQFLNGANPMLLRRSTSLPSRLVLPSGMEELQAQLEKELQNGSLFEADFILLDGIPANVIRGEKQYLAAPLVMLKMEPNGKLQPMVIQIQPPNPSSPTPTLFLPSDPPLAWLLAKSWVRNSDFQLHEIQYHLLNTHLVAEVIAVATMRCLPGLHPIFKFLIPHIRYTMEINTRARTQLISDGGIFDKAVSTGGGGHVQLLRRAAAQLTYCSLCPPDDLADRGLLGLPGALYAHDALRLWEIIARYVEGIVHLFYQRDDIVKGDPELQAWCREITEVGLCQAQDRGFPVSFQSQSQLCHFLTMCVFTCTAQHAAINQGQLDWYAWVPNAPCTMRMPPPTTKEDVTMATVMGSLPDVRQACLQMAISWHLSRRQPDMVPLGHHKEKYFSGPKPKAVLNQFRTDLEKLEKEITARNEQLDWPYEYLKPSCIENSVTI
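Purified human 12hLO at 150 nM in 25 mM Hepes, 0.01% Triton X-100, pH 7.0, preincubated 15 min at room temperature with compound. Reaction started with 40 uM arachidonic acid, 30 min at room temperature. Hydroperoxide measured by Fe-xylenol orange, 573/405 nm absorbance ratio.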
SW480 rerep: DNA re-replication induction in SW480 cells; 340,000 compounds, 1.8% hits; AID 624297; Potency, µM (titrated, usually from 46.1 µM), inactives show at the highest dose re-replication activation, usual class: activators; SW480 DNA re-replication, Hoechst DNA content imaging, 48 h; also: % of control where 0% means no effect; nearly all actives have a fitted effect of over 55% in size
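Image-based read-out: total Hoechst fluorescence of nuclei (405 nm excitation, 500-530 nm emission), with hits raising the fraction of high-intensity nuclei. SW480 colon cells incubated 48 hr with compounds at 37 C.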
PINK1 modulator: modulators of PINK1 expression; AID 624263; Potency, µM (series often up to 76.6 µM), inactives show top-dose activation (PINK1 increase), actives largely listed as activators; 410,000 compounds, 0.2% hits; PINK1 immunofluorescence, high-content cytometry, 24 h; active = well fitted activation curve with a large enough effect; inconclusive = small, poorly fitted or top-dose-only effect; cell line not stated here; also: % of control where 0% means no effect; nearly all actives have a fitted effect of over 65% in size
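Decision-based qHTS: stable cells, 24 h exposure to five compound concentrations, CCCP as control. Fixed cells stained for PINK1 plus nuclear, mitochondrial and cell markers, cytometer read.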
KB-3-1 tox: KB-3-1 parental cell cytotoxicity; KB-3-1 viability, CellTiter-Glo ATP luminescence, 72 h; AID 1347075; Potency, µM (titrated, usually from 46.1 µM), most hits filed as cytotoxic; 400,000 compounds, 1.4% hits; also: % is scaled to controls: 0 for no effect and ±100 for the full control effect; nearly all actives have a fitted effect of over 60% in size
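Luminescent ATP read-out (CellTiter-Glo) measures survival of drug-naive KB-3-1 cells after 72 h compound exposure at 37 °C. Titration series was screened from lowest to highest concentration, with DMSO vehicle plates as background controls.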
MCF10A rereplic: induces DNA re-replication in MCF 10a normal breast cells; MCF 10A DNA re-replication, Hoechst nuclear intensity, 48 h; Potency, µM (top dose mostly 46.1 µM), inactives show top-dose activity, positive = re-replication, most hits filed as activators; 350,000 compounds, 2.9% hits; AID 624296; also: % of control where 0% means no effect; nearly all actives have a fitted effect of over 50% in size
* marks the source's active call; other numbers are inactive results; i = inactive; u = inconclusive; x = no result given; ! = not confirmed by another sample; [ ] = dose if it differs, or a comment. Unless noted, calls follow the shape of the dose curve; as a rule, active = well fitted curve in the direction sought with a large enough effect; inconclusive = small, poorly fitted or top-dose-only effect, or another doubt; inactive = no such curve, though single readings can be large; an effect the other way counts as inactive or inconclusive. Potency is read from the fitted curve at half-maximal effect.

SMILES | KB-V1 MDR tox | 12-LOX inh | SW480 rerep | PINK1 modulator | KB-3-1 tox | MCF10A rereplic
COC(=O)c1ccc(N/C=C/C(=O)c2ccc(Cl)c(Cl)c2)cc1 | x | 16% | x | x | x | x
Cc1cc(NC(=O)[C@@H]2CCCN2S(=O)(=O)c2ccccc2)no1 | x | -12% | x | x | x | x
CCn1c(-c2ccco2)n[nH]c1=S | i | u | -14% | -2% | i | -2%
N#Cc1c(C(F)(F)F)cc(=O)n2c1[nH]c1ccccc12 | i | 2% | u | u | i | 18µM*
O=C(NC(Cc1ccccc1)C(=O)O)c1ccco1 (configuration not stated) | i | -4% | u | 0% | i | 1%
Cc1ccccc1C(=O)N1CCN(c2ccc(NC(=S)NC(=O)c3cccs3)cc2)CC1 | i | 35µM* | u | 1% | u | 28%
CC1(c2ccccc2)N(Cc2ccccc2)C(=O)OC12CCN(c1cccnc1)CC2 (configuration not stated) | x | 66%[176 µM] | x | x | x | x
CCCSc1nnc2n(-c3cccc(C)c3)c(=O)c3c4c(sc3n12)CCCC4 | 23µM* | -15% | x | 5% | u | x
O=C(Cn1nc(-c2ccccc2)ccc1=O)NCCN1CCN(Cc2ccccc2)CC1 | i | 8% | -11% | x | i | -5%
Cc1ccccc1N(C)C1CN(Cc2cccs2)C1 | x | 46%[176 µM] | x | x | x | x
Cc1ccc(NC(=O)c2cc(C)nc3ccccc23)cc1 | i | 0% | 1% | 3% | i | 7%
CC(C)[C@H](NC(=O)c1ccccc1Cl)C(=O)OCc1cc([N+](=O)[O-])cc2c1OCOC2 | 21µM* | -3% | -2% | 3% | i | 13%
CCN1CCN(C(C)CNC(=O)NCc2csc(C)n2)CC1 (configuration not stated) | x | 2% | x | x | x | x
COc1cccc(/C=N/NC(=O)c2oc3nc(-c4ccccc4)cc(-c4ccco4)c3c2N)c1 | i | -4% | u | 1% | i | u
COc1ccccc1CC(=O)N1CCCC1 | i | 0%[57.4 µM] | 5% | 0% | i | -6%
COc1ccc(Cl)cc1NC(=O)C(C)OC(=O)c1ccsc1 (configuration not stated) | x | 4% | x | x | x | x
CCOc1ccccc1CN1CCCCCCNC(=O)[C@@H]2CCC[C@@H]21 | x | 290% | x | x | x | x
O=C(CCN1CCC(c2ccccc2)C1)c1ccc2c(c1)OCCO2 (configuration not stated) | i | -18% | u | 1% | i | 13µM*
CC(=O)NC(Cc1ccccc1)C(=O)N1CCN(C(=S)NCC(C)C)CC1 (configuration not stated) | i | 0% | -14% | 1% | i | -4%
Cc1ccc(CN2CCCC(c3nn(-c4ccc(Cl)cc4)c(=O)[nH]3)C2)cc1 (configuration not stated) | x | 18µM* | x | x | x | x
CCOC(=O)c1c(NC(=S)NC)sc2c1CC(C)(C)SC2 | i | u | 24% | 0% | i | u
COc1ccc2cc(Br)ccc2c1CC(=O)N(C)C | i | 246% | 6% | 1% | i | 0%
CC(C)Oc1ccc(C(=O)N2CCCCC2CCN2CCCCC2)cc1 (configuration not stated) | x | -7% | x | 0% | x | x
CCN1CCN(CC2COc3ccccc3O2)CC1 (configuration not stated) | i | u | 5% | -2% | i | -4%
CCCc1nc2ccccc2c(C(=O)OCC(=O)Nc2ccc(S(=O)(=O)N3CCOCC3)cc2)c1CC | 3.3µM* | -7% | 21µM* | 5%[38.3 µM] | u | u
SMILES | KB-V1 MDR tox | 12-LOX inh | SW480 rerep | PINK1 modulator | KB-3-1 tox | MCF10A rereplic
COCCOC(=O)c1[nH]c2c(c1C)C(=O)CC(c1cccs1)C2 (configuration not stated) | 1.5µM* | 6% | 2.6µM* | 9% | 1.8µM* | u
O=C(NC(=S)Nc1ccc(F)cc1)c1ccc2c(c1)OCCO2 | i | u | 2% | 13% | 13µM* | 0%
Cc1ccc(S(=O)(=O)NCCC(=O)NC2CCCCCC2)cc1C | 18µM* | 454% | -2% | 1% | i | 0%
O=C(c1cn(-c2ccc(Cl)cc2)nn1)N1CCc2ccccc2C1 | x | 8% | x | x | x | x
CC(SC(C)c1ccc(F)cc1)C(N)=O (configuration not stated) | x | -12% | x | x | x | x
COc1ccc(CCNc2nc(C)nc3sc4c(c23)CCCC4)cc1OC | x | -21% | x | x | x | x
CN(C)Cc1cc(C[C@@H]2C[C@H](N(Cc3ccco3)Cc3ccco3)C2(C)C)no1 | x | 50%[176 µM] | x | x | x | x
CC1CCCCN1CCCNC(=O)c1ccc2c(c1)sc1nc(-c3ccc(F)cc3)cn12 (configuration not stated) | 21µM* | -15% | x | 1% | i | x
O=C1Nc2ccccc2CCC1Sc1nnc(-c2ccc(Cl)cc2)s1 (configuration not stated) | 18µM* | 1% | 6% | -2% | 21µM* | 17%
COc1ccc(CCNC(=O)C(C(=O)c2ccccc2)n2cc(Cl)ccc2=O)cc1OC (configuration not stated) | 16µM* | -8% | 4% | 3% | i | -3%
Cc1cccc(CNc2nc(-c3cccc(NS(C)(=O)=O)c3)nc3ccccc23)c1 | x | u | x | 1% | x | x
CC1=C[C@@H](CNS(=O)(=O)c2ccccc2)[C@H](C(C)C)C[C@H]1CC(=O)NCc1ccc(C#N)cc1 | x | 35µM* | x | x | x | x
COc1ccc(C(=O)N2CCC3(CC2)NC(=O)N(Cc2ccccc2)C3=O)cc1 | x | 17% | x | x | x | x
Cc1ccc(NNS(=O)(=O)c2ccc(C)cc2)cc1 | i | 2.8µM* | u | 1% | i | u
CCCCCCCCS(=O)(=O)CCSC(=N)N | x | -27% | x | x | x | x
O=C(NC(c1ccccc1)c1ccc(Br)cc1)C(c1ccccc1)C1CCCC1 (configuration not stated) | x | 2% | x | x | x | x
CN(Cc1ccc(OC(F)F)cc1)C(=O)c1ccc(S(=O)(=O)N(C)c2ccccc2)cc1 | i | 5% | -11% | 1% | u | 12%
CCCCn1c(N)c(N(CCC(C)C)C(=O)c2ccc([N+](=O)[O-])s2)c(=O)[nH]c1=O | i | u | u | 0% | i | 23µM*
CCSc1ncc(Cl)c(C(=O)Nc2sc3c(c2C(=O)NCc2cccnc2)CCCC3)n1 | u | 24% | 11% | 11µM* | i | 11%
O=C(N[C@@H](Cc1ccccc1)C(=O)NC1CCCCCC1)c1ccco1 | 5.2µM* | -14% | 1% | 3%[38.3 µM] | u | -4%
S=c1[nH]nc(-c2ccccn2)n1/N=C/c1ccc(Cl)cc1 | i | 28µM* | -1%[9.22 µM] | 0% | i | 1%
Cc1ccc(C2CC(c3ccc(Cl)cc3)=NNC2=O)cc1 (configuration not stated) | i | -16% | -5% | 0% | i | 14%
Cc1ccc(Nc2nc(-c3cccnc3)nc3ccccc23)cc1 | u | u | 9.2µM* | 4% | u | 15µM*
FC(F)(F)c1cccc(CSc2cccc3cccnc23)c1 | x | -4% | x | x | x | x
Cc1cc(C)c(S(=O)(=O)N2CCN(C(=O)CCOc3ccccc3C)CC2)c(C)c1 | 5.2µM* | 6% | -6% | 0% | u | 0%
